Laboratory results from PubChem BioAssay (EPA / NIEHS).
Inconclusive results are not listed. Calls of active or inactive are those of the source. How the source made its calls: active means hit-call score of the fitted dose curve at least 0.9, where 1 is the maximum; inconclusive means response in the unintended direction; inactive means score below 0.9.

What was measured:
[1] = TOX21_p53_BLA_p5_viability: Viability Assessment in the Tox21 HCT-116 p53 Agonism Beta-lactamase Assay, Phase 5 (AID 2283600)
Outline: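 Cells were plated at 4000/well, rested 5 h at 37C, then given compounds in DMSO (217-fold dilution) for 16 h at 37C, 5% CO2. Following the CCF4-AM beta-lactamase read, CellTiter-Glo was added and luminescence was read after 30 min at room temperature.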

[2] = molecular target: Cellular tumor antigen p53 (Homo sapiens) (UniProt P04637); experiment: TOX21_p53_BLA_p5_ratio: Tox21 HCT-116 p53 Agonism Beta-lactamase Assay, Ratio, Phase 5 (AID 2283599)
Cellular tumor antigen p53 (Homo sapiens), sequence (P04637 whole entry, looked up): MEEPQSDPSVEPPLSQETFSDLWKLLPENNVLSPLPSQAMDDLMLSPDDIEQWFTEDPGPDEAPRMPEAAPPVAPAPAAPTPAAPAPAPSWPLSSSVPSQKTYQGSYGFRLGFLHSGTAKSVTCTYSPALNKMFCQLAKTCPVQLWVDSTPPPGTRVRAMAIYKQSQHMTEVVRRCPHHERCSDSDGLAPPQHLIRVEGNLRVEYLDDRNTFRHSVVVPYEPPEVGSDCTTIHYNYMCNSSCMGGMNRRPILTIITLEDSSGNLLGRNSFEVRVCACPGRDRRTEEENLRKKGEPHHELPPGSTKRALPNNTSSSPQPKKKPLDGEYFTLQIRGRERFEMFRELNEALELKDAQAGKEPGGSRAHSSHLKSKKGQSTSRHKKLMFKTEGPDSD
Outline: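 Beta-lactamase reporter ratio (blue 460 nm over green 530 nm, 405 nm excitation) after 2 h CCF4-AM loading, in HCT-116 cells exposed 16 h at 37 C to compounds pinned at 217-fold dilution. Increases relative to DMSO baseline scored.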

[3] = molecular target: Cellular tumor antigen p53 (Homo sapiens) (UniProt P04637); experiment: TOX21_p53_BLA_p4_ratio: Tox21 HCT-116 p53 Agonism Beta-lactamase Assay, Ratio, Phase 4 (AID 2283601)
Outline: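 Signal is the blue/green (460nm/530nm) ratio of cleaved versus uncleaved CCF4-AM substrate, read after 2 h substrate loading. Cells were HCT116 carrying the p53-responsive beta-lactamase reporter, dosed 16 h at 37C, 5% CO2; CellTiter-Glo measured in parallel.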

[4] = test system: Thyroperoxidase (TPO), gene 54314; experiment: CCTE_Simmons_AUR_rTPO: CCTE's Amplex UltraRed Assay for Thyroperoxidase (TPO) Inhibition, Simmons Lab (AID 2283662);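 on AC50: potency for loss of signal meaning inhibition of peroxidase activity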
Outline: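 Endpoint is decreased Amplex UltraRed fluorescence after a 30-min, 37C reaction of rat thyroid microsomes with 300 uM H2O2. Eight test concentrations (5 nM–87.5 uM final) in 0.5% DMSO, three biological replicates each.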

[5] = CCTE_Simmons_CellTiterGLO_HEK293T: Viability Assessment in CCTE's Assays for Thyroperoxidase (TPO) Inhibition, Simmons Lab (AID 2283665)
Outline: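 HEK293T cells in DMEM with 1% FBS, dosed 24 h at 37C with 8 concentrations, 5 nM–87.5 uM final, 0.5% DMSO. ATP measured by CellTiter Glo luminescence; loss of signal vs DMSO, three biological replicates.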

[6] = molecular target: Luciferin 4-monooxygenase (Photinus pyralis) (UniProt P08659); experiment: CCTE_Simmons_QuantiLum_inhib_2: CCTE's Firefly Luciferase Inhibition Assay, Simmons Lab (AID 2283767)
Luciferin 4-monooxygenase (Photinus pyralis), sequence (P08659 whole entry, looked up): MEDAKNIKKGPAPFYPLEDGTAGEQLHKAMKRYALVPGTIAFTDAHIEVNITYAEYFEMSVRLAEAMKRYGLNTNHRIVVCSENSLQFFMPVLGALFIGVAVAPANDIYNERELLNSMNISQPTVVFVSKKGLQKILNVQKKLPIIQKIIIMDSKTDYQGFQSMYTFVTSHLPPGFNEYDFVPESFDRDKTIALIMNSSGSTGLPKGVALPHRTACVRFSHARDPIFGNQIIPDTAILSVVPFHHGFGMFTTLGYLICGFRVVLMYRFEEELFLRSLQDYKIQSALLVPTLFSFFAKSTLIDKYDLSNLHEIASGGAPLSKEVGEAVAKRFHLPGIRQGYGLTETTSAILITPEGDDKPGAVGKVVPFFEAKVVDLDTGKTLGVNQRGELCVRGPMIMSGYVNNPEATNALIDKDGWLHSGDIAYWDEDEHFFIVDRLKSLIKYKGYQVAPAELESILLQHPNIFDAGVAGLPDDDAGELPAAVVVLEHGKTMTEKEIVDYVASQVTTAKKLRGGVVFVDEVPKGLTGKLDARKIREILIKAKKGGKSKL
Outline: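 Cell-free recombinant firefly luciferase (5 ng/well) in 200mM potassium phosphate with 1 mg/ml BSA, 30 min at 37C with 8 concentrations from 5 nM to 87.5 uM [final], 0.5% DMSO. Luminescence read after D-luciferin (150uM)/dATP (147uM) reagent injection, pH 7.8; triplicates.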

For Cc1ccc(C)cc1, which outcome [1] is on record?
The outcome was “inactive”.

With CN(C)CCC=C1c2ccccc2C(C)(C)c2ccccc21 as the compound, how does the outcome [2] read?
The outcome was “inactive”.

For CC(=O)OC(C)OC(C)=O, which outcome [1] is on record?
Its outcome is “inactive”.

And the outcome [3]?
The outcome was “inactive”.

For C[C@@H](O)C(=O)O, which outcome [2] is on record?
The outcome was “inactive”.

And the outcome [3]?
Its outcome is “inactive”.

For CO[C@@]1(NC(=O)CSC[C@@H](N)C(=O)O)C(=O)N2C(C(=O)O)=C(CSc3nnnn3C)CS[C@@H]21, which outcome [2] is on record?
Its outcome is “inactive”.

And the outcome [1]?
Its outcome is “inactive”.

With CN1CCC[C@@H]1Cc1c[nH]c2ccc(CCS(=O)(=O)c3ccccc3)cc12 as the compound, how does the outcome [2] read?
Its outcome is “inactive”.

With O=C(CS(=O)Cc1ccco1)NC/C=C\COc1cc(CN2CCCCC2)ccn1 (stereo unspecified) as the compound, how does the outcome [2] read?
Its outcome is “inactive”.

What about the outcome [3] of the same compound?
Its outcome is “inactive”.

With COc1ccc(NS(=O)(=O)c2ccc(N)cc2)nn1 as the compound, how does the outcome [2] read?
Its outcome is “inactive”.

And the outcome [1]?
The outcome was “inactive”.

And the outcome [3]?
The outcome was “inactive”.

With CCN(CC)CCn1c(=O)c(Cc2ccc(OC)cc2)nc2ccccc21 as the compound, how does the outcome [1] read?
The outcome was “inactive”.

For Nc1ccc(S(=O)(=O)Nc2ccccc2)cc1, which outcome [2] is on record?
Its outcome is “inactive”.

What about the outcome [3] of the same compound?
Its outcome is “inactive”.

For CC1(C)CC(O)CC(C)(C)N1, which outcome [3] is on record?
Its outcome is “inactive”.

With CCOC(=O)c1cccc(O)c1 as the compound, how does the outcome [4] read?
Its outcome is “inactive”.

What about the outcome [5] of the same compound?
Its outcome is “inactive”.

What about the outcome [6] of the same compound?
Its outcome is “inactive”.

With S=c1[nH]c2cc(Cl)ccc2s1 as the compound, how does the AC50 [4] read?
The AC50 was 1.54 µM (active).

What about the outcome [5] of the same compound?
The outcome was “inactive”.

And the outcome [6]?
The outcome was “inactive”.

What does the source list for O=c1cccc(O)[nH]1?
AC50 [4]: 9.01 µM (active); outcome [5]: inactive; outcome [6]: inactive

For C=CC1CNC(=S)O1 (stereo unspecified), which AC50 [4] is on record?
Its AC50 is 10.6 µM (active).

What about the outcome [6] of the same compound?
Its outcome is “inactive”.

With COc1cnc(NS(=O)(=O)c2ccc(N)cc2)nc1 as the compound, how does the outcome [3] read?
The outcome was “inactive”.

Which outcome [3] does the source give for CNC(=O)N(c1ccccc1)c1ccccc1 here?
Its outcome is “inactive”.

Which results are given for Oc1cccnc1?
outcome [4]: inactive; outcome [5]: inactive; outcome [6]: inactive

Which results are given for OCc1ncccc1O?
outcome [4]: inactive; outcome [5]: inactive; outcome [6]: inactive

With Cc1cc(N)no1 as the compound, how does the outcome [1] read?
Its outcome is “inactive”.

And the outcome [3]?
Its outcome is “inactive”.

For Cn1c(=S)[nH]c2ccccc21, which AC50 [4] is on record?
The AC50 was 0.503 µM (active).

And the outcome [6]?
Its outcome is “inactive”.
